# CYP2C19 activ: increases human CYP2C19 enzyme activity; activation factor at 5 µM; 96,000 tested, under 10 active; recombinant CYP2C19, luciferin-H EGE luminescence; stronger effect = higher value; 0 = fully inhibited enzyme, 1 = untreated enzyme;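 active = activation factor of at least 2 at 5 µM in the primary screen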
# CYP2C9 inh: blocks human cytochrome P450 2C9; inhibition, % at 5 µM; CYP2C9 Supersomes, luciferin-H conversion, luminescence; P11712; hit rate 20% among 96,000;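 active = blocking of liver enzyme CYP2C9 beyond about 50% at 5 µM, limit read from the data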
# Target sequence (P11712 whole entry, looked up): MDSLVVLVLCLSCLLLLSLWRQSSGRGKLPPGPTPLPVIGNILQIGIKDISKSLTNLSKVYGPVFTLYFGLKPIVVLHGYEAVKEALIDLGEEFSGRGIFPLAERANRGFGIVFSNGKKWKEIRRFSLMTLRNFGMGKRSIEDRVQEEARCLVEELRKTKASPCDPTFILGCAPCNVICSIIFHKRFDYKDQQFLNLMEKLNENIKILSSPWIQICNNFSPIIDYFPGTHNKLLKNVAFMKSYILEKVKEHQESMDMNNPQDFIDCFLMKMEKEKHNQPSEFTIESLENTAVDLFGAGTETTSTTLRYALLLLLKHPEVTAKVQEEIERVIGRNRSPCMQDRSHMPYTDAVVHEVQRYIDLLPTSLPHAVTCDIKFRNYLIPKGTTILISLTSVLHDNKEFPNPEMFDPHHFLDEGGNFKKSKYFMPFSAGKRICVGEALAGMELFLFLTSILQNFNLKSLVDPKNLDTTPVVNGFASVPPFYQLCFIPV
# CYP2C9 act: CYP2C9 (human) activation; P11712; hit rate 1.4% among 96,000; recombinant CYP2C9, luciferin-H conversion, luminescence; stronger effect = higher value; factor 1 = untreated enzyme, 0 = blocked; activation factor at 5 µM;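 active = activation factor of 2 or more for CYP2C9 at a 5 µM dose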
# PLAP act: human PLAP activation; P05187; activation fold at 20 µM; purified PLAP enzyme, luminescent substrate read-out; stronger effect = higher value; hit rate 1.2% among 96,000; in the data active = activation fold above about 2
# CYP2C19 inhib: blocks human cytochrome P450 2C19 | P33261 | CYP2C19 Supersomes, luciferin-H EGE luminescence, 30 min | inhibition, % at 5 µM | hit rate 21% among 96,000;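 active = CYP2C19 inhibition above a set limit at 5 µM in the primary screen, cut at about 50% in these data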
# Numbers stand for hits; – = inactive. Rows were chosen to be rich in hits. Some 31% of all compounds tested hit in one or more screens of this group.
SMILES,CYP2C19 activ,CYP2C9 inh,CYP2C9 act,PLAP act,CYP2C19 inhib
O=C(CSc1ncnc2ccccc12)Nc1ccc2c(c1)OCO2,–,–,–,–,61.5
CCCN1CCN(C(=O)CN2C(=O)CC(C)(C)S(=O)(=O)c3ccccc32)CC1,–,–,–,–,–
C=CCn1c(SCC(O)Cn2c3ccccc3c3ccccc32)nnc1-c1ccco1 (configuration not stated),–,90.1,–,–,97.7
CCn1c2ccccc2c2cc(CN3CCN(C(=O)c4ccco4)CC3)ccc21,–,–,–,–,–
O=C(c1cc2ccccc2c(=O)o1)N1CCc2ccccc2C1,–,–,2.5,–,–
CCN(CCCNC(=O)CCCn1c(=O)[nH]c2ccccc2c1=O)c1cccc(C)c1,–,62,–,–,–
O=S(=O)(NC1CCc2ccccc21)c1ccc(S(=O)(=O)N2CCCC2)cc1 (configuration not stated),–,–,–,–,–
Cc1cc(Cl)ccc1OCCCC(=O)N1CCCc2ccccc21,–,–,–,–,–
COc1ccc(C(=O)N(Cc2ccco2)Cc2cccs2)c(O)c1,–,95.4,–,–,88.4
CC(C)CC(=O)N1CCN(S(C)(=O)=O)CC1,–,–,–,–,–
Cc1cc(C)n(C2CCCCC2OC(=O)c2ccccc2)n1 (configuration not stated),–,–,–,–,53.0
O=C(Nc1ccccc1)N(Cc1ccccc1)Cc1ccccc1,–,–,–,–,–
Cc1ccc(CNC(=O)c2ccc(NS(=O)(=O)c3c(C)noc3C)cc2)cc1,–,70,–,–,–
O=C1c2ccccc2C(=O)N1CCCn1c(=O)oc2ccccc21,–,–,–,–,–
O=C(c1ccc(S(=O)(=O)N2CCCCC2)cc1)N1CCCc2ccccc21,–,76,–,–,–
CCCCOCCCNC(=O)c1cccs1,–,–,–,–,–
CNc1nc(CCN2C(=O)c3ccccc3C2=O)cs1,–,–,–,–,82
C=CCNC(=O)c1ccccc1NC(=O)Nc1ccccc1,–,–,–,–,–
C=CCn1c(SCC(=O)NC2CCCCC2)nnc1-c1sc(N)nc1C,–,–,–,–,–
COc1ccc(CCNC(=O)CCNS(=O)(=O)c2ccc3c(c2)CCN3C(C)=O)cc1OC,–,61,–,–,–
CN(Cc1cccs1)CC(O)COCc1ccco1 (configuration not stated),–,–,–,–,–
O=C(O)c1ccc(OC2CSC2)cc1,–,–,–,–,–
CNC(=O)CN(c1cc(C)ccc1C)S(C)(=O)=O,–,–,–,–,–
CNc1nc(C)c(C(C)=O)cc1C#N,–,–,–,–,–
C/C(=C\C(=O)Nc1nccs1)c1ccccc1,–,–,–,–,–
SMILES,CYP2C19 activ,CYP2C9 inh,CYP2C9 act,PLAP act,CYP2C19 inhib
NS(=O)(=O)c1ccc(CNC(=O)NC2(c3ccccc3)CC2)cc1,–,–,–,–,–
Cc1nn(C(=O)C(C)N2C(=O)c3ccccc3C2=O)c(C)c1Br (configuration not stated),–,–,–,–,–
CN(CC(=O)N1CCN(c2ccccc2)CC1)S(=O)(=O)c1cnc[nH]1,–,100,–,–,92
C=CCOC(=O)C1=C(C)NC(SCC(=O)N(CC)CC)=C(C#N)C1c1ccco1 (configuration not stated),–,80.4,–,–,68.9
Cc1ccc2c(c1)c1c3n2CCN(C(=O)Cn2c(-c4ccccc4)noc2=O)C3CCC1 (configuration not stated),–,50,–,–,–
CCN1CCCC1CNC(=O)C(=O)Nc1ccccc1OC (configuration not stated),–,–,–,–,–
Cc1ccccc1-c1nn2c(-c3ccccc3)nnc2s1,–,56,–,–,87
Cc1nnc(NC(=O)CSc2nnc(CNC(=O)c3ccccc3)n2-c2ccccc2)s1,–,–,–,–,–
CC(C)C1N=C2c3ccccc3N=C(SCc3cc(=O)n4cc(Cl)ccc4n3)N2C1=O (configuration not stated),–,54.6,–,–,–
Cc1ccc2c(c1)C(c1ccccc1)N(C(=O)c1ccc(Br)o1)CC(=O)N2 (configuration not stated),–,74,–,–,–
O=C(COc1ccccc1Cl)NCCCN1CCOCC1,–,–,–,–,57
C=CCC1c2cccc(C(=O)OC)c2C(=O)N1c1ccccc1 (configuration not stated),–,–,–,–,–
O=c1nc(-c2ccccc2)c2cc(Cl)ccc2[nH]1,–,–,–,–,–
CC(Oc1ccc2c(-c3ccccc3)cc(=O)oc2c1)C(=O)O (configuration not stated),–,74,–,–,–

# Source: PubChem BioAssay (Sanford-Burnham Center for Chemical Genomics)
